Sampled rows, rich in hits. Any-hit rate of the full collection: about 1.8%.
HTR2A ag: mouse Htr2a agonists via beta-arrestin recruitment, primary screen, cell-based, luminescence. 5-hydroxytryptamine receptor 2A (Mus musculus), P35363. CHO-K1 mHTR2A beta-arrestin complementation; percent of 30 µM serotonin response. activation, % at 7.6 µM. 360,000 compounds, 0.66% hits;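 active means activation above a run cutoff, the mean activation of all tested compounds plus 3 SD, cut at about 14% in these data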;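 further: 0% = plate median of compound wells and 100% = 30 µM serotonin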
NPR1 activator: GC-A stimulated cGMP production enhancers – HEK293 GC-A cells, cGMP TR-FRET, EC30 ANP, primary screen; activation, % at 10 µM; Atrial natriuretic peptide receptor 1 (Homo sapiens), P16066; 0% at EC30 ANP, 100% saturating ANP; AID 1671463, 2021; 370,000 compounds, 0.14% hits; in the data active means activation above about 40%
MsrA inhibitor: bovine MsrA enzyme inhibitors, primary screen, biochemical, absorbance, HTS | purified bovine MsrA, absorbance read-out | 360,000 compounds, 0.75% hits | inhibition, % at 15.5 µM | AID 651718, 2012;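 further: 0% = vehicle wells with enzyme and 100% = reference inhibitor wells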
bovine MsrA act: bovine MsrA enzyme activators, primary screen, biochemical, absorbance, HTS; Methionine sulfoxide reductase A (Bos taurus); purified bovine MsrA, absorbance read-out; activation, % at 10.6 µM; AID 602163, 2012; 360,000 compounds, 0.3% hits; in the data active means activation above about 7.5%;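 further: 0% = vehicle and 100% = reference activator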
GC-B act: human GC-B receptor activators, primary screen, HEK293 GC-B cells, cGMP TR-FRET, EC30 CNP | 0% at EC30 CNP, 100% saturating CNP | activation, % at 10 µM | 370,000 compounds, 0.11% hits | AID 1920062, 2024;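 active means activation at 10 µM reaching about 35% in either raw or pattern-adjusted values, limit read from the data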
Target sequence (P20594 whole entry, looked up): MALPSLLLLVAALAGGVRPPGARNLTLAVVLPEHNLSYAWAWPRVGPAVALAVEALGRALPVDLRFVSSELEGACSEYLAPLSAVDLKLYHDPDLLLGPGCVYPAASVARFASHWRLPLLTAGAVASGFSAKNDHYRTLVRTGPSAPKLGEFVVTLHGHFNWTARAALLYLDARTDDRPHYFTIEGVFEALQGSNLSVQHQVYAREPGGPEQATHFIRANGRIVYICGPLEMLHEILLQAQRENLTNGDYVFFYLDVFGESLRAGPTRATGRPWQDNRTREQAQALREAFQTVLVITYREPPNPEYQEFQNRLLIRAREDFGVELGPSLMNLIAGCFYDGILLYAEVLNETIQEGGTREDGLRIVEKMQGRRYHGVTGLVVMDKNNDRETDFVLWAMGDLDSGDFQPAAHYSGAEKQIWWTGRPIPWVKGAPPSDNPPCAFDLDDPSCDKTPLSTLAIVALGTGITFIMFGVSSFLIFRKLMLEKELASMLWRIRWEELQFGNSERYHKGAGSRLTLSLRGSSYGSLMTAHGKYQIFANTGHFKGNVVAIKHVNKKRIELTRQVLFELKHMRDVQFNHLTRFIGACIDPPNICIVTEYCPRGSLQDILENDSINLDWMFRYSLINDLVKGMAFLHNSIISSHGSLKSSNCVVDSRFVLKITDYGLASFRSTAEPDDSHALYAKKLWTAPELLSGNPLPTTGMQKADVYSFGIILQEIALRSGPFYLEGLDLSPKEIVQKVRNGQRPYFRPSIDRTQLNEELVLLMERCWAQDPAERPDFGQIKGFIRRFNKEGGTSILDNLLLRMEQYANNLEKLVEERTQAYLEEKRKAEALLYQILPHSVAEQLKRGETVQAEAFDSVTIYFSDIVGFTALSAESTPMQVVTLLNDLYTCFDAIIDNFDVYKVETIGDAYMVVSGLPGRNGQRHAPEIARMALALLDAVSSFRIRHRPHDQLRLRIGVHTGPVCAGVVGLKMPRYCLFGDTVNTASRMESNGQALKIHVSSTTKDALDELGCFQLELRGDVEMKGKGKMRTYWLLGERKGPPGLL
MsrA conf: bovine MsrA inhibitors, retest, confirmation, biochemical, absorbance, HTS; shares compounds with MsrA inhibitor; purified bovine MsrA, absorbance read-out; inhibition, % at 15.5 µM; 2,300 compounds, 41% hits; AID 651822, 2012;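 further: coupled to thioredoxin reductase with NADPH and selenocystamine and DMSO as substrate; 0% = vehicle only and 100% = full effect of reference inhibitor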
* marks the source's active call; other numbers are inactive results; · = not tested or not shown. Unless noted, no stated cut-off is given here; in the data, active means inhibition above about 4.5%; inactive means the rest.

SMILES | HTR2A ag | NPR1 activator | MsrA inhibitor | bovine MsrA act | GC-B act | MsrA conf
CC[C@H](CCCc1ccc(F)cc1)CN(Cc1ccc(OC)cc1)S(=O)(=O)c1ccc(C)cc1 | · | -1 | · | · | 3 | ·
O=C(NCc1ccccc1)c1ccc(=O)oc1 | 5 | 5 | 7.5* | -11 | 4 | 6.2*
CCOC(=O)C1(Cc2ccccc2)CCN(Cc2ccnc3ccccc23)CC1 | · | -5 | · | · | -1 | ·
c1ccc(-n2nnnc2-n2cnc3ccccc32)cc1 | -2 | 1 | 9.9* | -1 | 0 | 4.7*
CC1(C)CC(N2CCN(c3ccccc3)CC2)=CC(=[N+]2CCCC2)C1 | -3 | -1 | 5.5* | -5 | 2 | 5.0*
COc1ccc(-n2c(Cc3cccs3)nnc2SCC(=O)Nc2ccc(OCc3ccccc3)cc2)cc1 | · | -4 | · | · | -8 | ·
Cc1cccc(CNC(=S)OCCN2CCCC23CCC(c2ccccc2)CC3)c1 (stereo not given) | · | -18 | · | · | -14 | ·
COC(=O)c1ccc(C(=O)N=c2sccn2C)cc1 | 14 | -2 | 1 | -4 | 2 | ·
Nc1ccc(C(=O)N/N=C2\CCCc3c2[nH]c2ccccc32)cc1 | -7 | -11 | 5.3* | -6 | -5 | 7.1*
COc1ccc(/C=N/NC(=O)c2[nH]c3ccc(C)cc3c2-c2ccccc2)c(C(=O)O)c1OC | -5 | 5 | 6.2* | -5 | 8 | 4
CCCCC(=O)N1CCN(c2nc3ccc(OCC)cc3s2)CC1 | -4 | 5 | 0 | 0 | 3 | ·
Cc1nn(CCC(=O)NNC(=O)Nc2ccccc2)c(C)c1[N+](=O)[O-] | · | 0 | · | · | 7 | ·
Nc1ccc(N2CCN(c3ccc(F)cc3)CC2)cc1 | -2 | -2 | 1 | -3 | 0 | ·
O=C1NC(c2ccccc2)C(C(=O)c2cccs2)C(O)(C(F)(F)F)N1 (stereo not given) | 1 | 1 | 0 | 1 | 0 | ·
COc1ccccc1/C=C/C=N/NC(=O)c1ccncc1 | 3 | 6 | 9.0* | -8 | -4 | 5.0*
COc1ccccc1/C=N/NC(=O)CN(C1=NS(=O)(=O)c2ccccc21)c1ccccc1 | 3 | 7 | 6.1* | -9 | -8 | 1
COc1cc(/C=N/Nc2ccnc(=O)[nH]2)ccc1O | -2 | -6 | 6.9* | -5 | -2 | 6.3*
COc1cc(/C=C/C(=O)Nc2ccc3[nH]c(=O)[nH]c3c2)cc(OC)c1OC | 0 | 0 | 5.6* | -6 | 1 | 3
Cc1ccc(SC[C@H](CC(C)C)N2CCN(CCc3ccccc3)CCC2=O)cc1 | -13 | -2 | 1 | -1 | 0 | ·
CC(C)c1nc(NCCO)c(C#N)c2c1CCCC2 | 0 | -4 | 8.8* | -12 | -3 | 7.0*
CN(N=Cc1ccc(N(C)C)cc1)C(=O)c1ccccc1N | · | 2 | 5.3* | · | 5 | 3
COC(=O)[C@]12C[C@H](CC(=O)NCC34CC5CC(CC(C5)C3)C4)C(=O)N(Cc3ccco3)C1=C[C@H](C(C)C)O[C@@H]2C1CC1 | · | -4 | · | · | -8 | ·
COc1ccc(C(=O)Nc2nc(C)c(C(=O)N(C)C)s2)cc1OC | -4 | -3 | 2 | 1 | 1 | ·
O[C@H](COc1cccc(Br)c1)CN1CCC(C(O)(c2ccccc2)c2ccccc2)CC1 | · | -17 | · | · | -15 | ·
COc1ccc(CCn2nnnc2CN2CCN(C(=O)c3ccco3)CC2)cc1OC | -2 | 7 | 1 | -3 | 0 | ·
SMILES | HTR2A ag | NPR1 activator | MsrA inhibitor | bovine MsrA act | GC-B act | MsrA conf
Cc1ccc(CN2CCN(c3ccccc3)CC2)o1 | -1 | 6 | 0 | -4 | 2 | ·
Cn1cc(/C=C(\NC(=O)c2ccccc2)C(=O)NCCCN2CCOCC2)c2ccccc21 | 2 | -3 | 6.8* | -6 | -5 | 5.3*
CC(=O)c1ccc(N2CCN(C(=O)C3CCCN(S(=O)(=O)c4c(C)[nH]c(=O)[nH]c4=O)C3)CC2)cc1 (stereo not given) | 4 | 2 | 4.7* | -7 | 1 | 3
CN(C)N=Nc1nc2c(c(=O)n(C)c(=O)n2C)n1CC1CO1 (stereo not given) | -2 | 3 | 7.4* | -6 | -2 | 5.9*
O=C(NCCc1c[nH]c2ccccc12)OCc1cn(Cc2cccc(Cl)c2)nn1 | · | -7 | · | · | -3 | ·
COCC(=O)N(C)[C@H]1C[C@H]2c3[nH]c4c(-c5ccccc5)cccc4c3CCN2C(=O)[C@H]1[C@H](C)O | · | 2 | -1 | · | -2 | ·
O=c1oc2ccccc2c(NCc2ccccc2)c1[N+](=O)[O-] | -5 | 4 | 5.8* | -6 | 2 | 5.0*
CCC[C@H]1[C@@H](NC(=O)/C=C/c2ccccc2)CC[C@@]23CCCN2C(=O)CCC[C@@H]13 | · | -1 | · | · | 1 | ·
O=C(N/N=C/c1ccnc2ccccc12)c1ccccc1O | -4 | -9 | 5.6* | -1 | -3 | 4
CN(Cc1ccccc1)C1=CC(=[N+]2CCCC2)CC(C)(C)C1 | 2 | -3 | 5.5* | -5 | 7 | 3
Cc1ccc(-c2ccc(/C=N/n3cnnc3)o2)cc1Cl | 1 | -10 | 5.0* | -3 | -13 | 4
CC(C)c1nn2c(=O)cc(CSc3ccccc3NC(=O)c3ccccc3F)nc2s1 | 3 | -1 | 1 | -10 | 4 | ·
COc1ccc(N2C(=NC(=O)c3ccc(Br)cc3)SC3CS(=O)(=O)CC32)cc1 (stereo not given) | -3 | -5 | 0 | 3 | -4 | ·
Cc1onc(-c2ccc(Cl)cc2)c1-c1ccn(S(=O)(=O)c2ccccc2)n1 | · | -8 | · | · | -7 | ·
CN(NC1OC(=O)c2ccccc21)c1ccccc1[N+](=O)[O-] (stereo not given) | 8 | 0 | 1 | -4 | 3 | ·
CCCn1c(SC/C(O)=C(\C#N)c2nc3ccccc3[nH]2)n[nH]c1=O | 4 | 0 | 4.7* | -5 | -1 | 2
O=C(NCCN1C(=O)S/C(=C\c2ccc(OC(F)F)cc2)C1=O)c1cnccn1 | 1 | -6 | 5.1* | -7 | -2 | 2
CCOC(=O)C1=C(CNCc2ccc(C)cc2)NC(=O)NC1c1cc(C)ccc1C (stereo not given) | 0 | -25 | 0 | 1 | -13 | ·
N#CCC[C@H]1CC[C@]2(CCCN(C(=O)C3CCCC3)C2)O1 | · | 2 | · | · | 8 | ·
CCOC(=O)/C(C#N)=C1/C=CN(C)C(C)=N1 | 2 | -1 | 6.6* | -7 | 2 | 6.0*
CCOc1cc(/C=N/NC(=O)c2ccc(CN3CCOCC3)cc2)ccc1OC | 4 | 2 | 5.3* | -12 | 1 | 4
N#Cc1c(SCC(=O)O)nc(N2CCOCC2)c2c1CCCC2 | 3 | -1 | 2 | -5 | 0 | ·

Compound activity as filed in PubChem.
